The values that follow come from PubChem BioAssay AID1053133 (Broad Institute, 2014).

The campaign covered roughly 89,000 compounds. About 10 (0.01%) were called active. Roughly 10% stayed inconclusive and do not appear here. Rule as the data show it: active = activity change below about -37% (passing the limit was not always enough); inconclusive = no clear call, values can overlap the other calls; tested in A549 cells. A selection follows.

A short description of this assay: Vaccinia orthopox stage-specific inhibition, primary screen, cell-based, single point (AID 1053133). Particulars: Vaccinia-infected cells, mCherry/Venus stage reporter fluorescence, stronger effect = lower value, concentration not given here; activity change (Venus): measured here: Venus reporter, other viral stage.
With `O=C(C[C@H]1C=C[C@@H](NS(=O)(=O)c2ccc(F)cc2)[C@@H](CO)O1)NC1CCC1`, the activity change (Venus) amounted to 1.04% and the activity change (mCherry) is -4.64% (inactive).
On to `COc1ccc2c3c(n(C)c2c1)[C@@H](CO)NCC31CCN(CC2CC2)CC1`, for which the activity change (Venus) was -18.9% and the activity change (mCherry) is -27.4% (inactive).
The matching figures for `O=C([C@@H]1[C@@H](CO)[C@@H]2Cn3c(ccc(C4=CCCC4)c3=O)[C@H]1N2C(=O)c1ccncc1)N1CCCCC1`: 16.9% and 10.1% (inactive).
Consider `C[C@@H]1CCCCO[C@H](CN(C)S(=O)(=O)c2cccs2)[C@H](C)CN([C@@H](C)CO)C(=O)c2cc(NC(=O)Nc3ccc4c(c3)OCO4)ccc2O1`, for which the activity change (Venus) worked out at 8.44% and the activity change (mCherry) is 9.35% (inactive).
The matching figures for `COCC(=O)N1CC2(CN(C(=O)c3cccnc3)C2)c2c([nH]c3cc(OC)ccc23)[C@H]1CO`: -0.352% and 2.73% (inactive).
The matching figures for `Cc1ccccc1S(=O)(=O)N[C@@H]1CC[C@H](CCn2cc(-c3ccc(F)cc3)nn2)O[C@@H]1CO`: -24.8% and -28.1% (inactive).
The matching figures for `CO[C@@H]1CC[C@@H]2CCOc3c(C#N)cccc3C(=O)N(C)C[C@H](C)C(=O)N(C)C[C@H]1O2`: 8.81% and 14.4% (inactive).
In the case of `C[C@@H]1CN([C@@H](C)CO)C(=O)c2cc(NC(=O)Cc3ccccc3)ccc2O[C@@H](C)CCCCO[C@H]1CN(C)C(=O)Nc1cccc2ccccc12`, the activity change (Venus) stood at 18.5% and the activity change (mCherry) is 21.9% (inactive).
The matching figures for `CN(C)CCCNC(=O)C[C@H]1CC[C@H]2[C@@H](COC[C@H](O)CN2CC2CCCCC2)O1`: 5.87% and 3.25% (inactive).
The matching figures for `C[C@@H]1CCCCO[C@@H](CN(C)Cc2ccc3c(c2)OCO3)[C@H](C)CN([C@@H](C)CO)C(=O)c2cc(NS(C)(=O)=O)ccc2O1`: 5.91% and -0.705% (inactive).
The matching figures for `COc1ccc2c3c(n(C)c2c1)[C@H](CO)N(CC1CCOCC1)CC31CCN(C(C)=O)CC1`: 11% and 17.4% (inactive).
Regarding `CN(C)CC(=O)Nc1ccc2c(c1)[C@@H]1C[C@H](CC(=O)NCc3ccc(Cl)cc3)O[C@@H](CO)[C@@H]1O2`, the activity change (Venus) worked out at 5.77% and the activity change (mCherry) is -4.73% (inactive).
Regarding `COc1ccc2c3c([nH]c2c1)[C@@H](CO)N(C(=O)c1ccc(F)cc1)CC31CCN(C(=O)Nc2ccc(F)cc2)CC1`, the activity change (Venus) is -2.47% and the activity change (mCherry) is 1.1% (inactive).
In the case of `C[C@H](CO)N1C[C@H](C)[C@H](CN(C)Cc2cccc(F)c2)Oc2ncc(C#CCN(C)C)cc2C1=O`, the activity change (Venus) was -6.38% and the activity change (mCherry) is -10.3% (inactive).
`COc1ccc(S(=O)(=O)N[C@@H]2CC[C@@H](CC(=O)NCCc3ccccc3)O[C@@H]2CO)cc1`: the activity change (Venus) was -2.59% and the activity change (mCherry) was 3.47% (inactive).
The like results for `O=C(NCC[C@@H]1CC[C@@H](NS(=O)(=O)c2ccc(Cl)cc2)[C@@H](CO)O1)c1ccccc1F` were, in that order, -4.89% and -8.02% (inactive).
The matching figures for `COc1ccc(S(=O)(=O)Nc2ccc3c(c2)C(=O)N([C@@H](C)CO)C[C@H](C)[C@@H](CN(C)C(=O)c2ccccc2)OCCCC[C@H](C)O3)cc1`: -18.1% and -21.6% (inactive).
The like results for `CC(C)NC(=O)N1Cc2cc(C(=O)NCC(F)(F)F)nc(-c3cccc(-c4cc5ccccc5o4)c3)c2[C@@H]1CCO` were, in that order, -13.3% and -16.3% (inactive).
Regarding `C[C@@H]1CN([C@@H](C)CO)C(=O)Cc2cc(NS(=O)(=O)c3cccs3)ccc2O[C@H]1CN(C)S(=O)(=O)c1ccc(F)cc1`, the activity change (Venus) amounted to 4.55% and the activity change (mCherry) is -5.12% (inactive).
Turning to `CO[C@@H]1CN(C)C(=O)c2cc(NC(=O)C3CC3)ccc2OC[C@H](C)N(C(=O)CN(C)C)C[C@H]1C`, the activity change (Venus) is -3.17% and the activity change (mCherry) is -2.47% (inactive).
In the case of `O=C(C[C@@H]1CC[C@H](NC(=O)Nc2ccc3c(c2)OCO3)[C@H](CO)O1)NCc1ccccc1`, the activity change (Venus) was 14.1% and the activity change (mCherry) is 19.4% (inactive).
On to `C=CCOC(=O)C1=C[C@@H](c2ccccc2)C[C@@H](OCc2ccc(CO)cc2)O1`, for which the activity change (Venus) was -3.63% and the activity change (mCherry) was 2.64% (inactive).
The matching figures for `O=C(C1CCCC1)N1CC(=O)N2[C@@H](CO)[C@@H](c3ccc(-c4cccnc4)cc3)[C@@H]2C1`: -4.04% and -5.69% (inactive).
The like results for `Cc1ccccc1-c1cnc2c(c1)C(=O)N([C@H](C)CO)C[C@@H](C)[C@H](CN(C)C(=O)c1cccnc1)O2` were, in that order, -1.16% and -1.67% (inactive).
With `CN(C)C(=O)c1ccc(-c2ccc(C3[C@H]4CNC[C@@H]3N4C(=O)Nc3cc(F)ccc3F)cc2)cc1` (some centres undefined), the activity change (Venus) was found to be 3.11% and the activity change (mCherry) is 14.7% (inactive).
In the case of `O=C(C1CCCCC1)N1CC2(C1)[C@H](c1ccccc1)[C@@H](CO)N2CCC(F)(F)F`, the activity change (Venus) is -3.18% and the activity change (mCherry) is -9.06% (inactive).
The like results for `CC(=O)Nc1ccc2c(c1)C(=O)N(C)[C@H]1CC[C@@H](CC(=O)NCC3CC3)O[C@H]1CO2` were, in that order, 11.1% and 7.92% (inactive).
The matching figures for `CCC(=O)N(C)C[C@@H]1Oc2ncc(/C=C/c3ccccc3)cc2C(=O)N([C@@H](C)CO)C[C@H]1C`: 1.22% and 12.1% (inactive).
Regarding `O=C(O)C[C@H]1C=C[C@@H](NC(=O)Nc2cc(F)ccc2F)[C@@H](CO)O1`, the activity change (Venus) was 9.94% and the activity change (mCherry) is 8.15% (inactive).
Turning to `COCC(=O)N(C)C[C@H]1Oc2cc(C#C[C@@H](C)O)ccc2S(=O)(=O)N([C@@H](C)CO)C[C@@H]1C`, the activity change (Venus) is -7.76% and the activity change (mCherry) is 2.13% (inactive).
The matching figures for `CCC(=O)N(C)C[C@@H]1Oc2cc(-c3ccc(C#N)cc3)ccc2S(=O)(=O)N([C@@H](C)CO)C[C@@H]1C`: 0.0371% and -1.36% (inactive).
The matching figures for `COc1ccc2c3c(n(C)c2c1)[C@@H](CO)N(S(C)(=O)=O)CC31CCN(C(=O)C2CCC2)CC1`: -12.1% and -2.22% (inactive).
The like results for `CC(C)C#Cc1cnc2c(c1)C(=O)N([C@H](C)CO)C[C@H](C)[C@@H](CN(C)C(=O)Nc1cc(F)ccc1F)O2` were, in that order, -6.46% and -3.74% (inactive).
Regarding `COc1ccccc1NC(=O)N1C[C@@H](O)COC[C@H]2O[C@@H](CC(=O)NCc3ccccc3)CC[C@@H]21`, the activity change (Venus) is -3.27% and the activity change (mCherry) is -5.93% (inactive).
The matching figures for `Cc1cccc(-c2ccc([C@@H]3[C@H]4CN(C(=O)c5ccccc5)CC(=O)N4[C@H]3CO)cc2)c1`: -26.3% and -24.1% (inactive).
The matching figures for `CCCN1C[C@H](C)[C@@H](OC)CN(C)C(=O)c2ccc(NC(=O)C3CCOCC3)cc2OC[C@@H]1C`: 5.44% and 13.4% (inactive).
The like results for `C[C@H]1CN([C@@H](C)CO)C(=O)CCCn2nncc2CO[C@@H]1CN(C)C(=O)Nc1ccc(N2CCN(C)CC2)cc1` were, in that order, 3.05% and 3.06% (inactive).
